The text below walks through data of PubChem BioAssay (Tox21).

The nature of assay [1]: qHTS assay to identify small molecule antagonists of the glucocorticoid receptor (GR) signaling pathway - cell viability counter screen (AID 720693). Also: nearly all actives have a fitted effect of over 55% in size. To be noted: GR-bla HeLa viability, CellTiter-Glo luminescence, 18 h, with 5 nM dexamethasone present; series mostly up to 58.5 µM.
Assay [2] in a line: qHTS assay for identifying genotoxic compounds that show differential cytotoxicity against isogenic chicken DT40 cell lines with known DNA damage response pathways - wild type cell line (AID 743012). Also: nearly all actives have a fitted effect of over 60% in size. Also: potency is read from the fitted curve at half-maximal effect. The settings on record: DT40 wild type chicken cells viability, CellTiter-Glo, 40 h; series mostly up to 68.4 µM. Put shortly:
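Quantitative HTS on parental DT40 cells: 40 h compound treatment at 37 C/5% CO2, with viability then determined by CellTiter-Glo luminescence. Values serve as the DNA repair-proficient reference for differential cytotoxicity.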

Assay [3] can be described thus: qHTS assay to identify small molecule antagonists of the androgen receptor (AR) signaling pathway - cell viability counter screen (AID 743033; also: nearly all actives have a fitted effect of over 45% in size). The settings on record: AR-bla HEK293 viability, CellTiter-Glo luminescence, 16 h; series mostly up to 58.5 µM.
The nature of assay [4]: qHTS assay to identify small molecule antagonists of the androgen receptor (AR) signaling pathway using the MDA cell line - cell viability counter screen (AID 743041; also: nearly all actives have a fitted effect of over 45% in size). The settings on record: MDA-kb2 viability, CellTiter-Fluor, 16 h, cells co-treated with R1881 androgen agonist; series mostly up to 70.3 µM. Put shortly:
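Same-well cytotoxicity was assessed by CellTiter-Fluor in MDA-kb2 AR-luc cells after 16 h of compound treatment under R1881 agonism.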

Assay [5] in a line: qHTS assay to identify small molecule antagonists of the thyroid receptor (TR) signaling pathway - cell viability counter screen (AID 743064). Also: nearly all actives have a fitted effect of over 50% in size. To be noted: GH3.TRE-Luc viability, CellTiter-Fluor, 24 h; series mostly up to 70.3 µM. Put shortly: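 Viability of T3-stimulated (1 nM final) GH3.TRE-Luc cells is measured by CellTiter-Fluor fluorescence after 23.5 h compound exposure at 37 °C plus 30 min reagent incubation.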

A short description of assay [6]: qHTS assay to identify small molecule antagonists of the thyroid receptor (TR) signaling pathway (AID 743065). Also: nearly all actives have a fitted effect of over 55% in size. To be noted: GH3.TRE-Luc, T3-stimulated luciferase inhibition, 23.5 h; series mostly up to 70.3 µM. The method in brief:
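GH3.TRE-Luc rat pituitary cells (two TREs driving luciferase) were dosed with compound, then stimulated with 1 nM T3 (final) for 23.5 h at 37 C. ONE-Glo luminescence was the read-out, with CellTiter-Fluor fluorescence as the cytotoxicity counter-screen.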

Assay [7] deals with thyroid hormone receptor (rat, GH3 cells). The assay can be described thus: qHTS assay to identify small molecule agonists of the thyroid receptor (TR) signaling pathway (AID 743066; calls by dose curve). The settings on record: GH3.TRE-Luc cells, TR agonist luciferase, 24 h; series mostly up to 83.9 µM.
A short description of assay [8]: qHTS assay to identify small molecule antagonists of the estrogen receptor alpha (ER-alpha) signaling pathway - cell viability counter screen (AID 743074; calls by dose curve;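 also: HEK293 cells carrying ER-alpha-UAS-bla reporter stimulated with 17beta-estradiol; nearly all actives have a fitted effect of over 45% in size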). The settings on record: ERalpha-bla HEK293 viability, CellTiter-Glo luminescence, 18 h; series mostly up to 69.4 µM.
The nature of assay [9]: qHTS assay to identify small molecule antagonists of the estrogen receptor alpha (ER-alpha) signaling pathway using the BG1 cell line - cell viability counter screen (AID 743081).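 Also: compound given together with 17beta-estradiol as the ER stimulus; nearly all actives have a fitted effect of over 45% in size.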 The settings on record: BG1Luc4E2 viability, CellTiter-Fluor, 22 h; series mostly up to 70.3 µM.
The next assay concerns the target Aromatase (Homo sapiens) (UniProt P11511). Briefly: qHTS assay to identify aromatase inhibitors (AID 743083). Also: nearly all actives have a fitted effect of over 55% in size. The settings on record: MCF-7 aro ERE, testosterone-driven ERE luciferase, 24 h; series mostly up to 70.3 µM.
Assay [10] can be described thus: qHTS assay for identifying genotoxic compounds that show differential cytotoxicity against isogenic chicken DT40 cell lines with known DNA damage response pathways - Rev3 mutant cell line (AID 743014). Also: nearly all actives have a fitted effect of over 55% in size. The settings on record: chicken DT40 Rev3-/- viability, CellTiter-Glo, 40 h; series mostly up to 68.4 µM.
For assay [11], the target named is Estrogen receptor (Homo sapiens) (UniProt P03372). Briefly: qHTS assay to identify small molecule antagonists of the estrogen receptor alpha (ER-alpha) signaling pathway (AID 743069; active = well fitted curve in the direction sought with a large enough effect in the signal ratio in the repeat runs, not every such curve was filed as active; the % refers to the signal ratio; also: potency is read from the fitted curve at half-maximal effect). The settings on record: HEK293 ER-alpha-UAS-bla, beta-lactamase ratio, antagonist mode; series mostly up to 69.4 µM. Put shortly:
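Reporter cells (ER-alpha-bla, HEK293 background) are conditioned overnight in stripped-serum medium (2% charcoal-stripped FBS). Compound and 17beta-estradiol exposure runs 18 hr at 37C, 5% CO2.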

The target is the same in assay [12]. The assay can be described thus: qHTS assay to identify small molecule agonists of the estrogen receptor alpha (ER-alpha) signaling pathway (AID 743075; calls by dose curve;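 also: HEK293 GripTite cells with ER-alpha and UAS-driven beta-lactamase reporter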). To be noted: HEK293 ER-alpha-UAS-bla, beta-lactamase FRET ratio, 18 h; series mostly up to 70.1 µM.
For assay [13] the target is unchanged. The assay can be described thus: qHTS assay to identify small molecule agonists of the estrogen receptor alpha (ER-alpha) signaling pathway using the BG1 cell line (AID 743079). Also: nearly all actives have a fitted effect of over 20% in size. The settings on record: BG1Luc4E2 cells, ERE-luciferase agonist, 22 h; series mostly up to 70.3 µM.
Assay [14] is described as follows: qHTS assay to identify small molecule antagonists of the estrogen receptor alpha (ER-alpha) signaling pathway using the BG1 cell line (AID 743080; calls by dose curve;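 also: BG1 cells stimulated with 17beta-estradiol alongside compound; nearly all actives have a fitted effect of over 25% in size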). To be noted: BG1Luc4E2 ERE-luciferase antagonist mode, luminescence; series mostly up to 70.3 µM. Put shortly:
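BG1-Luc-4E2 cells (endogenous full-length ER-alpha, 4xERE luciferase) hormone-starved 5 days in charcoal-stripped FBS, plated 4,000/well for 24 h, then compound plus 17beta-estradiol for 21.5 h at 37 C; ONE-Glo luminescence read.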

The nature of assay [15]: qHTS assay for identifying genotoxic compounds that show differential cytotoxicity against isogenic chicken DT40 cell lines with known DNA damage response pathways - Rad54/Ku70 mutant cell line (AID 743015). Also: nearly all actives have a fitted effect of over 60% in size. Also: potency is read from the fitted curve at half-maximal effect. To be noted: DT40 Rad54/Ku70 mutant viability, CellTiter-Glo, 40 h; series mostly up to 66.8 µM.
For assay [16], the target named is Androgen receptor (Homo sapiens) (UniProt P10275). Briefly: qHTS assay to identify small molecule agonists of the androgen receptor (AR) signaling pathway (AID 743036; active = well fitted activation curve with a large enough effect in the signal ratio in the repeat runs, with a control signal flat, not every such curve was filed as active; the % refers to the signal ratio). The settings on record: HEK293 AR-UAS-bla GripTite, beta-lactamase FRET ratio, 16 h; series mostly up to 62.4 µM. Put shortly:
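Screening used 2,000 AR-bla HEK293 cells per well, treated 16 h at 37C with test compounds in DMSO alongside positive and DMSO-only controls; beta-lactamase activity was then read by LiveBLAzer B/G FRET fluorescence after 2 h at room temperature.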

For assay [17] the target is unchanged. The assay can be described thus: qHTS assay to identify small molecule agonists of the androgen receptor (AR) signaling pathway using the MDA cell line (AID 743040; also: nearly all actives have a fitted effect of over 20% in size). The settings on record: MDA-kb2 AR-luc cells, MMTV luciferase, 16 h, active compounds read high; series mostly up to 70.3 µM. Put shortly: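 Human breast carcinoma MDA-kb2 reporter cells (MMTV-luc, AR/GR elements) were treated for 16 h at 37C in 0% CO2 following a 5 h settling period. Signal was quantified by ONE-Glo luminescence.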

Assay [18] shares this target. The assay can be described thus: qHTS assay to identify small molecule antagonists of the androgen receptor (AR) signaling pathway using the MDA cell line (AID 743042; also: nearly all actives have a fitted effect of over 55% in size). The settings on record: MDA-kb2 AR-luc, MMTV luciferase, R1881 antagonist, 16 h; series mostly up to 70.3 µM. The method in brief: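 MDA-kb2 breast carcinoma cells carrying MMTV-luciferase (AR/GR responsive) were co-treated with compounds and the agonist R1881 for 16 h at 37C. Inhibition read as ONE-Glo luminescence; CellTiter-Fluor fluorescence measured in parallel for cytotoxicity.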

Inconclusive results are not listed. Activity calls are given as the source filed them. Unless noted, calls follow the shape of the dose curve; as a rule, active = well fitted curve in the direction sought with a large enough effect in the repeat runs; inconclusive = weak or mixed curves; inactive = no such curve, though single readings can be large; an effect the other way counts as inactive or inconclusive.

Aromatase (Homo sapiens), sequence (P11511 whole entry, looked up): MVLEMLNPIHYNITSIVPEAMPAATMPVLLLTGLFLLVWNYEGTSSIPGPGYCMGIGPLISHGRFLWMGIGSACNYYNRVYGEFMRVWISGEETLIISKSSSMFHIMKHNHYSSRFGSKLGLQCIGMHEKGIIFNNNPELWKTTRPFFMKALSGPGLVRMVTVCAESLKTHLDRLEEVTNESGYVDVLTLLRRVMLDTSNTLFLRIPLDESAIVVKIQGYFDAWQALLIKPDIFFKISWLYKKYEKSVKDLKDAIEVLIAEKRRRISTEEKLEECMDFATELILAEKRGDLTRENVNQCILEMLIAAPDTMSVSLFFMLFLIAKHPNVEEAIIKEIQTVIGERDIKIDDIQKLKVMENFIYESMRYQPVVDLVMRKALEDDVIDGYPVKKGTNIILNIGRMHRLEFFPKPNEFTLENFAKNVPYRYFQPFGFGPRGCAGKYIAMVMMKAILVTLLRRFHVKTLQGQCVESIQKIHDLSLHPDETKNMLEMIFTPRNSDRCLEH
Estrogen receptor (Homo sapiens), sequence (P03372 whole entry, looked up): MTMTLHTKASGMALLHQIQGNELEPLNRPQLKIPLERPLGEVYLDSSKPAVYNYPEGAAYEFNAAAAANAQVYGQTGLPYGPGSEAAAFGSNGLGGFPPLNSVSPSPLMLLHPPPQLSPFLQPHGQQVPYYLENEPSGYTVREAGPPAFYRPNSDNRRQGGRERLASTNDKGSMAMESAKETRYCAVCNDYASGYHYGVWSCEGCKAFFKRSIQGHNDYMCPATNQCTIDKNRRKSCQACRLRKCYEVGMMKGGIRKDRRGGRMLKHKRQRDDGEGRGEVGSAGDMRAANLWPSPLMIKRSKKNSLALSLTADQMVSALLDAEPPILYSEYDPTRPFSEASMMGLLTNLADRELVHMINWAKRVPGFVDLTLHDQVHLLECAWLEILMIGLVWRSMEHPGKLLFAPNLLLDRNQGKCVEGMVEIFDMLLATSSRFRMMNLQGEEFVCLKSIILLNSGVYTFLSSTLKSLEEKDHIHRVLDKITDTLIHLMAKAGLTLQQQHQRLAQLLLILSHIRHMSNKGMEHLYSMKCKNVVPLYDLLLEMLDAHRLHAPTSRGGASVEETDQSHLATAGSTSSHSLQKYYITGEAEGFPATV
Androgen receptor (Homo sapiens), sequence (P10275 whole entry, looked up): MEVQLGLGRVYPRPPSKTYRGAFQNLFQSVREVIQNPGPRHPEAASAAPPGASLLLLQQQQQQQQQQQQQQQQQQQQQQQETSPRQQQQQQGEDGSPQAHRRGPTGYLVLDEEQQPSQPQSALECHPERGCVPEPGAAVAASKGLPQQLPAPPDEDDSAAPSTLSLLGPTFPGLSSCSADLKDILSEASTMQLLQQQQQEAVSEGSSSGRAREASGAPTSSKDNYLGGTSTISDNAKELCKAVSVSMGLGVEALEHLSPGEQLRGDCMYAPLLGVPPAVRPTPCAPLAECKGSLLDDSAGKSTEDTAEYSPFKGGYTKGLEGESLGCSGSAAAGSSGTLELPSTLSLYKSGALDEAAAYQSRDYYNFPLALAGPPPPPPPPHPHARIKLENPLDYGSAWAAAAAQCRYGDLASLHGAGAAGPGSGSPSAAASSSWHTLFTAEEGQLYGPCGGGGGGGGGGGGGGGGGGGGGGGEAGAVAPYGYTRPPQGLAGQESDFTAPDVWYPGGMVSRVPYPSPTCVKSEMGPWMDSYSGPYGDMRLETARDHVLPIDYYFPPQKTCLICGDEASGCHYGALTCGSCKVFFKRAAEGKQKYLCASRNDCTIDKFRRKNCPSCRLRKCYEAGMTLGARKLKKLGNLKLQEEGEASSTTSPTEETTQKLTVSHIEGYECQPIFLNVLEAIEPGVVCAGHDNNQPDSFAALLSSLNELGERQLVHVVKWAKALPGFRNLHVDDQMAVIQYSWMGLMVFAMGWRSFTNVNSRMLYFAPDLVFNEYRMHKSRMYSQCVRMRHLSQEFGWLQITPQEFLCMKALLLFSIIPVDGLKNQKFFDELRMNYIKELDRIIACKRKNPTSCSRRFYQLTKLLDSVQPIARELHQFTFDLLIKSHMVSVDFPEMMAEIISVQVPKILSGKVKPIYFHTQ

Take `CC(C)COC(=O)CCCCC(=O)OCC(C)C`: the Potency entry in assay [1], in [2], in assay [5], in [6], in assay [7] and in assay [8] was “inactive” in each case. Also, the call (in assay [3]; in assay [4]; in assay [9]; with Aromatase (Homo sapiens)) was inactive.

Turning to `CCCCC(=O)N(C)C`, the Potency result in assay [1], in [2], in [10], in assay [6], in assay [7] and in assay [11] was “inactive” throughout. Also, the Potency result in assay [8], in [12] and in assay [13] was “inactive” throughout. Also, the outcome (in assay [3]; in [4]; in assay [14]; in [9]; with Aromatase (Homo sapiens)) was inactive.

`O=S1(=O)CCCC1`: the Potency result in assay [1], in assay [2], in assay [5], in assay [6], in assay [7] and in [11] was “inactive” throughout. Moreover, the Potency result in assay [8], in assay [12] and in [13] was “inactive” in each case. Besides, the call (in [3]; in [4]; in [14]; in assay [9]; with Aromatase (Homo sapiens)) was inactive.

Take `COc1cc([N+](=O)[O-])ccc1N`: the Potency result in assay [1], in assay [2], in assay [15], in [6], in assay [7] and in [8] was “inactive” each time. For the same molecule, the Potency entry in assay [12] and in assay [13] was “inactive” in each case. The outcome (in assay [3]; in [16]; in assay [17]; in assay [18]; in assay [14]; with Aromatase (Homo sapiens)) was inactive. For the same molecule, in assay [11], the Potency is 6.92 µM [inhibitor] (active).

On to `COc1ccc(NS(=O)(=O)c2ccc(N)cc2)nn1`, for which the Potency entry in assay [1], in [2], in assay [15], in assay [5], in assay [6] and in assay [7] was “inactive” each time. The Potency entry in assay [11], in assay [8], in assay [12] and in [13] was “inactive” throughout. The molecule was classed as inactive (in assay [3]; in assay [14]; in [9]; with Aromatase (Homo sapiens)).

In the case of `O=c1cc(O)c(Cl)c[nH]1`, the Potency result in assay [1], in assay [2], in assay [5] and in assay [8] was “inactive” throughout. Also, the outcome (in assay [3]; in [9]; in the assay with Aromatase (Homo sapiens)) was inactive.

`Nc1ccc(S(=O)(=O)NC(=O)c2ccccc2)cc1`: the Potency entry in assay [1], in assay [2], in assay [15], in assay [5], in assay [6] and in [7] was “inactive” each time. Moreover, the Potency entry in [11], in assay [8], in assay [12] and in [13] was “inactive” in each case. In addition, the result (in [3]; in [4]; in assay [14]; in assay [9]; with Aromatase (Homo sapiens)) was inactive.

With `CN(C1CCCCC1)S(=O)(=O)c1ccccc1N`, the Potency result in assay [1], in assay [5], in assay [6], in assay [7] and in assay [8] was “inactive” in each case. Also, the Potency was 30.6 µM (active) in assay [2] and 54.5 µM (active) in assay [15]. Also, the result (in [4]; in assay [9]; in the assay with Aromatase (Homo sapiens)) was inactive.

Regarding `O=[Si]=O`, the Potency result in [1], in assay [2], in [10], in assay [6], in assay [7] and in [11] was “inactive” throughout. Besides, the Potency result in assay [8], in [12] and in assay [13] was “inactive” throughout. The result (in assay [3]; in assay [4]; in assay [14]; in assay [9]; in the assay with Aromatase (Homo sapiens)) was inactive.

For the molecule `CCC(CO)CO`, the Potency result in assay [1], in [2], in [15], in [6], in [7] and in [11] was “inactive” in each case. Moreover, the Potency entry in assay [8], in assay [12] and in [13] was “inactive” throughout. Besides, the result (in assay [3]; in [4]; in assay [14]; in assay [9]; in the assay with Aromatase (Homo sapiens)) was inactive.
